This is a sample that favours compounds with a hit; in the whole collection about 3.2% have one here.
UGM FP inh: Mtb UDP-galactopyranose mutase inhibition; AID 504406; P9WIQ1; 0.06% of 320,000 active; purified UGM, fluorescence polarization probe displacement; inhibition, % at 10 µM; in the data active = inhibition above about 10%, passing the limit was not always enough; inconclusive = no clear call, values can overlap the other calls
Target sequence (P9WIQ1 whole entry, looked up): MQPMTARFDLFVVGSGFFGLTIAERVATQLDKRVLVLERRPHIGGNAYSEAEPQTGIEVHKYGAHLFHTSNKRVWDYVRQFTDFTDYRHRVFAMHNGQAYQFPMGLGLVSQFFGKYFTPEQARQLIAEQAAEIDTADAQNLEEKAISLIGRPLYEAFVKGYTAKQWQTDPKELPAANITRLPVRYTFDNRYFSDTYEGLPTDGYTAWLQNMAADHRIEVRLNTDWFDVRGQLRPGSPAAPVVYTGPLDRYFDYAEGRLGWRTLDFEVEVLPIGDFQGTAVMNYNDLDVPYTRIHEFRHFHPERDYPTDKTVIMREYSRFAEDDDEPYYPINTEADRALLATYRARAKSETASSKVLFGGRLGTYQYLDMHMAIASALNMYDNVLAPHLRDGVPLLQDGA
PriA SSB inh: blocks PriA binding to SSB C-terminal tail | AlphaScreen SSBct-PriA binding, biotinylated peptide | inhibition, % at 33 µM | 0.6% of 430,000 active; in the data active = inhibition mostly above about 37%, no sharp cut-off; inactive = mostly below about 20%;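 note: plate controls were negative control peptide for no effect and reference peptide for full effect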
Mtb FBA inh: inhibitors of M. tuberculosis fructose-bisphosphate aldolase | purified M. tuberculosis FBA, fluorescence read-out | P9WQA3 | inhibition, % at 1 µM | 2.3% of 360,000 active; in the data active = inhibition above about 27%;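 note: 0% = vehicle and 100% = reference inhibitor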
Mtb betalactam: beta-lactam sensitization of Mtb H37Rv. M. tuberculosis H37Rv growth with meropenem, percent inhibition. inhibition, % at 25 µM. 0.27% of 330,000 active. AID 434955;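 note: growth measured after seven days incubation then overnight dye step; 0% = bacteria only wells and 100% = bacteria with antibiotic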
Rv3671c protease: inhibitors of M. tuberculosis serine protease Rv3671c | P9WHR9 | inhibition, % at 5.96 µM | 0.048% of 320,000 active | AID 2606; in the data active = inhibition above about 38%;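 note: extracellular domain of Rv3671c used as enzyme; 0% = enzyme with DMSO and 100% = no enzyme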
GDH-TPI counter-1: GDH-TPI coupled enzyme inhibition counter-screen. inhibition, % at 4.8 µM. 1.2% of 360,000 active. GDH-TPI coupled enzyme counterscreen, NADH absorbance; in the data active = inhibition above about 30%;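 note: 0% = DMSO wells and 100% = wells lacking the enzyme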
Mtb FBA inh conf: Mtb FBA inhibition, confirmed. shares compounds with Mtb FBA inh. purified M. tuberculosis FBA, fluorescence read-out. inhibition, % at 1 µM. 78% of 5,600 active. AID 651616; in the data active = inhibition above about 27%;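 note: 0% = vehicle wells and 100% = reference inhibitor wells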
GDH-TPI counter-2: counter-screen for M. tuberculosis FBA inhibitors: GDH-TPI coupled enzyme inhibition; shares compounds with Mtb FBA inh; GDH-TPI coupled enzyme counterscreen, fluorescence; inhibition, % at 1 µM; 81% of 5,600 active; AID 652141; in the data active = inhibition above about 10%
GDH-TPI DR: GDH-TPI dose response counter-screen for Mtb FBA | shares compounds with Mtb FBA inh | GDH-TPI coupled enzyme assay, fluorescence, artifact counterscreen | IC50, µM | 79% of 170 active | AID 652145
* = called active by the depositor; ? = inconclusive; / = no result shown; + = active, no number. Unless noted, the rule behind the calls is not given here.

SMILES	UGM FP inh	PriA SSB inh	Mtb FBA inh	Mtb betalactam	Rv3671c protease	GDH-TPI counter-1	Mtb FBA inh conf	GDH-TPI counter-2	others
CC(=O)OC(CN(Cc1ccco1)S(=O)(=O)c1ccc(Cl)cc1)Cn1c2ccccc2c2ccccc21 (stereo not drawn)	/	11	/	/	/	/	/	/
COc1ccccc1Oc1coc2c(CN3CCOCC3)c(O)ccc2c1=O	1	-7	80*	1	7	8	+	156*
O=C(NN1C(=O)CSC1=S)C(c1ccccc1)c1ccccc1	/	9	/	/	/	/	/	/
CCOC(=O)c1[nH]c2ccc(OCC)cc2c1NC(=O)CN1CCC2(CC1)OCCO2	1	-8	69*	-9	-3	16	+	+
O=C(c1ccco1)N1CCN(C(=O)c2cccn3c(=O)c4c5c(sc4nc23)CCCC5)CC1	/	-17	34*	/	/	28	189*	145*
Cc1cc(NC(=O)C2CCCC2)ccc1N1CCCCC1=O	/	-9	/	/	/	/	/	/
O=C1CSC(c2ccccc2)N1Cc1ccccn1 (stereo not drawn)	1	8	2	9	/	2	/	/
CS(=O)(=O)N1CCCC1C(=O)Nc1nnc(-c2cccs2)o1 (stereo not drawn)	/	9	/	/	/	/	/	/
O=C(Nc1cccc(C(F)(F)F)c1)N1CCN(c2ccc(-c3cccs3)nn2)CC1	/	-10	/	/	/	/	/	/
Cc1cc(C)n2nc(-c3ccsc3-n3c(C)ccc3C)cc2n1	-3	-18	46*	-1	-13	4	61*	27*
N=c1c(C(=O)NC2CCCCC2)cc2c(=O)n3ccccc3nc2n1Cc1cccnc1	1	0	107*	-6	-11	9	+	+
O=C(NCc1cccnc1)C(=O)NC[C@@H](c1ccco1)S(=O)(=O)c1ccccc1	/	-3	/	/	/	/	/	/
CCS(=O)(=O)c1cccc(C(=O)Nc2sc3c(c2C(=O)OC)CCN(C(C)=O)C3)c1	/	-11	/	/	/	/	/	/
Cc1cc(OC(C(=O)O)c2ccccc2)c2c(C)c(Cc3ccccc3)c(=O)oc2c1 (stereo not drawn)	0	2	46*	4	-1	23	1	-1
O=C(Nc1nc(-c2ccccc2)ns1)c1cccnc1	/	0	/	/	/	/	/	/
CC(C)Cn1cc(C(=O)NCCCN2CCCC2=O)c2c3ccccc3n(C)c2c1=O	4	4	33*	2	-2	15	-5	-1
O=c1oc2c(CN3CCCCC3)c(O)ccc2cc1-c1nc2ccccc2[nH]1	/	-14	2	/	/	-4	/	/
c1ccc(-n2c(-c3cccs3)nc3nc4ccccc4nc32)cc1	0	2	96*	-2	-8	1	+	+
Cn1nc(-c2cccc(NS(=O)(=O)c3ccc(Cl)s3)c2)ccc1=O	/	1	/	/	/	/	/	/
CC1CCN(C(=O)COC(=O)c2cc(Cl)cc(Cl)c2N)CC1	3	-22	81*	7	-14	-2	110*	90*
O=[N+]([O-])c1ccc(C[n+]2c(-c3ccccc3)cc(-c3ccccc3)cc2-c2ccccc2)cc1	-2	14	67*	10	2	-11	+	+
O=C(Nc1ccc2c(c1)C(=O)N1CCCCC1CCO2)C1CC=CCC1 (stereo not drawn)	/	18	/	/	/	/	/	/
CCCCOC(=O)COc1cc(C)cc2oc(=O)c3c(c12)CCC3	-1	-21	8	?	5	0	/	/
O=C(O)c1noc2c1CCCC2	/	3	/	/	/	/	/	/
CCC(CO)NC(=O)Nc1c[nH]c2ccccc12 (stereo not drawn)	/	-9	/	/	/	/	/	/
SMILES	UGM FP inh	PriA SSB inh	Mtb FBA inh	Mtb betalactam	Rv3671c protease	GDH-TPI counter-1	Mtb FBA inh conf	GDH-TPI counter-2	others
CN1CCN(C(=O)c2cccc(-c3cc(O)c4ncccc4c3)c2)CC1	-1	37	2	0	4	12	/	/
CCN(C(=O)COC(=O)c1oc2ccc(OC)cc2c1C)C1CCCCC1	2	-12	30*	0	3	-2	103*	78*
COc1ccc2oc(C(=O)NC(C)c3ccccn3)c(C)c2c1 (stereo not drawn)	1	-5	33*	-2	-4	3	94*	83*
COC(=O)C(NC(=O)CCc1c(C)nc2c(c(C)nn2-c2ccccc2)c1C)C(C)C (stereo not drawn)	-4	-6	43*	8	/	4	57*	48*
COc1ccc(-c2nc(C#N)c(NCCc3ccccc3)o2)cc1	1	14	80*	-3	9	13	37*	26*
O=C1CCC(=O)c2ccc3c4c(ccc1c24)CC3	/	-14	42*	/	/	32*	12	9	GDH-TPI DR=3.6*
CCn1nnnc1SCC(=O)N1CCOCC1	1	1	89*	-5	-8	2	+	+
C/C=C(/C)C(=O)O[C@@H]([C@H](O)c1cc2ccc(=O)oc2cc1OC)C(C)(C)O[C@@H]1O[C@H](CO)[C@@H](O)[C@H](O)[C@H]1O	1	3	59*	0	-1	12	161*	146*
CCCn1c(CCC(=O)O)ccc1-c1ccc(OC)cc1	4	-2	30*	6	1	-1	+	+
Cc1nc2ccc3nc(Nc4nc5c(F)cccc5s4)sc3c2s1	/	3	/	/	/	/	/	/
CC(C)(NC(=O)c1cc(Cl)c2ccccc2c1O)C(=O)O	1	-9	56*	2	0	15	66*	57*
CN(C)CCNS(=O)(=O)c1ccc2c3c(cccc13)C(=O)N2	3	-12	43*	2	-4	17	-7	-4
O=C(COc1ccccc1F)N1C2C=CCC1CC2 (stereo not drawn)	/	-4	/	/	/	/	/	/
Cc1nnc(SCC(=O)c2ccc(C(C)(C)C)cc2)s1	/	-17	/	/	/	/	/	/
CC(C)(C)c1ccc(C(=O)NN=Cc2cccc(Cl)c2)cc1	/	-16	/	/	/	/	/	/
COc1ccc2c(c1OC)C(=O)OC2Nc1nc(-c2ccc(-c3ccccc3)cc2)cs1 (stereo not drawn)	0	-7	34*	0	9	26	16	-1	GDH-TPI DR=9.5*
COc1ccc(C2C(=C(O)c3ccc(C)cc3)C(=O)C(=O)N2C)cc1 (stereo not drawn)	/	-17	/	/	/	/	/	/
CCOc1ccccc1-c1nc2c([nH]1)c(=O)n(C)c(=O)n2C	2	-15	39*	-5	-3	17	94*	82*

Source: PubChem (several laboratories)
